This note sets out measurements from PubChem BioAssay (NCI).

Some test systems named below: SR leukemia; RPMI-8226 leukemia; OVCAR-8 ovarian; OVCAR-5 ovarian; OVCAR-4 ovarian; IGROV1 ovarian; OVCAR-3 ovarian; HS 578T breast; NCI/ADR-RES ovarian; T-47D breast; BT-549 breast; MDA-MB-435 melanoma; SW-620 colon; MCF7 breast; HCT-116 colon; HCC-2998 colon; KM12 colon; SK-OV-3 ovarian.
What all share (assay): NCI-60 one-dose screen, 48 h (100 = growth as untreated, 0 = no growth, -100 = all killed)
Details in all cases: 10 µM unless noted

Structures are written as SMILES. This is part of a sample that, as a whole, favours compounds with a hit. Of some 83,000 tested, about 20% had one in any assay.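 96-well plates, one dose, 48 hours. Percent growth reported; active if below 10.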 A number with no mark means an inactive call. Activity calls are given as the source filed them.

Consider `CN(C)CCCn1c2c(c3cnccc3c1=O)C(=O)c1ccccc1-2`, for which the growth in the assay on SR leukemia was -8.62% (active); with RPMI-8226 leukemia, -13.6% (active); in the assay on OVCAR-8 ovarian, -11.3% (active); in the assay with OVCAR-5 ovarian, 0.0676% (active); with OVCAR-4 ovarian it was -9.31% (active); in the assay with IGROV1 ovarian, 3.55% (active). For the same compound, the growth in the assay with OVCAR-3 ovarian was -11.8% (active); in the assay on HS 578T breast, 20.3%; with NCI/ADR-RES ovarian, -17.7% (active); in the assay with T-47D breast, -5.32% (active); with BT-549 breast, 6.92% (active); in the assay with MDA-MB-435 melanoma, 3.83% (active). Also, the growth is -6.01% (active) in the assay with SW-620 colon; -3.97% (active) in the assay on MCF7 breast; -12.6% (active) in the assay with HCT-116 colon; 3.98% (active) with HCC-2998 colon; 3.16% (active) in the assay with KM12 colon.

Take `Cc1ccc(S(=O)(=O)OC[C@]23CCC(C)(C)C[C@H]2C2=CC[C@@H]4[C@@]5(C)CCCNC(C)(C)[C@@H]5CC[C@@]4(C)[C@]2(C)CC3)cc1`: the growth in the assay on SR leukemia was -27.3% (active); in the assay on RPMI-8226 leukemia, 26.8%; in the assay on OVCAR-8 ovarian, -13.7% (active); with OVCAR-5 ovarian, 84.7%; in the assay with OVCAR-4 ovarian, 23.3%; in the assay on IGROV1 ovarian, 16.9%. Moreover, the growth in the assay with OVCAR-3 ovarian is 76.5%; in the assay on HS 578T breast, 85.3%; in the assay with NCI/ADR-RES ovarian it was 52.3%; in the assay with T-47D breast, 1.19% (active); with BT-549 breast, 88.2%; in the assay with MDA-MB-435 melanoma, 31%. Further, the growth is -71.3% (active) in the assay on SW-620 colon; 23.8% with MCF7 breast; -83% (active) in the assay on HCT-116 colon; -12.3% (active) in the assay with HCC-2998 colon; -1.94% (active) in the assay on KM12 colon.

For the compound `N#Cc1c(-c2ccccc2)nc2c(c(-c3ccccc3)nn2-c2ccccc2)c1-c1ccc(N2CCCCC2)cc1`, the growth is 114% with SR leukemia; 107% in the assay with RPMI-8226 leukemia; 98.4% in the assay with OVCAR-8 ovarian; 102% in the assay on OVCAR-5 ovarian; 105% in the assay with OVCAR-4 ovarian; 104% in the assay on IGROV1 ovarian. Besides, the growth was 111% with OVCAR-3 ovarian; 109% in the assay on HS 578T breast; 100% in the assay on NCI/ADR-RES ovarian; 104% in the assay on BT-549 breast; 99.9% with MDA-MB-435 melanoma; 99.2% in the assay with SW-620 colon. The growth in the assay with MCF7 breast is 100%; in the assay with HCT-116 colon it was 94.2%; in the assay with HCC-2998 colon, 107%; in the assay with KM12 colon, 103%.

Turning to `C=C1C(=O)O[C@H]2[C@H]1CC/C(CNC(=O)Cc1c[nH]c3ccccc13)=C\CC[C@@]1(C)O[C@@H]21`, the growth with SR leukemia is -13.6% (active); with RPMI-8226 leukemia it was -0.862% (active); in the assay with OVCAR-8 ovarian, 9.54% (active); in the assay on OVCAR-5 ovarian it was 46.2%; in the assay with OVCAR-4 ovarian, 38.2%; in the assay on IGROV1 ovarian it was 27.7%. For the same compound, the growth is -5.5% (active) in the assay with OVCAR-3 ovarian; 78.1% in the assay with HS 578T breast; 89.9% in the assay on NCI/ADR-RES ovarian; -9.45% (active) with T-47D breast; 13.6% in the assay with BT-549 breast; 7.96% (active) in the assay with MDA-MB-435 melanoma. Besides, the growth was -20.4% (active) with SW-620 colon; 17.8% in the assay with MCF7 breast; -11.9% (active) in the assay on HCT-116 colon; 60.4% in the assay with HCC-2998 colon; 47.5% in the assay with KM12 colon.

On to `CC1(C)CC(=O)C2=C(C1)C(c1ccc(Cl)cc1)n1ncc(C#N)c1N2` (stereo unspecified), for which the growth was 109% in the assay with SR leukemia; 96% in the assay on RPMI-8226 leukemia; 97% in the assay on OVCAR-8 ovarian; 103% with OVCAR-5 ovarian; 82.8% in the assay on SK-OV-3 ovarian; 85.7% with IGROV1 ovarian. Moreover, the growth with OVCAR-3 ovarian is 113%; in the assay on HS 578T breast, 98.1%; in the assay with NCI/ADR-RES ovarian it was 106%; in the assay on T-47D breast, 85.8%; in the assay on BT-549 breast it was 103%; in the assay with MDA-MB-435 melanoma it was 103%. In addition, the growth with SW-620 colon is 99.3%; with MCF7 breast, 95.4%; with HCT-116 colon, 98.4%; in the assay on HCC-2998 colon, 107%; in the assay with KM12 colon it was 110%.

As for `COc1ccc(NC(=O)c2ccc(Nc3ncnc4c3cnn4-c3cccc(F)c3)cc2)cc1`, the growth in the assay with SR leukemia is 95.2%; with RPMI-8226 leukemia it was 96.6%; in the assay with OVCAR-8 ovarian, 99.2%; in the assay with OVCAR-5 ovarian, 100%; in the assay with OVCAR-4 ovarian, 103%; in the assay on IGROV1 ovarian it was 109%. For the same compound, the growth in the assay with OVCAR-3 ovarian is 110%; in the assay with HS 578T breast, 97.4%; with NCI/ADR-RES ovarian it was 103%; with BT-549 breast, 104%; with MDA-MB-435 melanoma, 102%; with SW-620 colon it was 103%. The growth in the assay on MCF7 breast is 96.5%; in the assay with HCT-116 colon it was 103%; with HCC-2998 colon it was 107%; in the assay on KM12 colon, 100%.

Take `COc1ccc(OC)c(Nc2nnc(-c3cc(OC)c(OC)c(OC)c3)o2)c1`: the growth is 89.6% with SR leukemia; 95.2% in the assay with RPMI-8226 leukemia; 104% in the assay on OVCAR-8 ovarian; 105% in the assay with OVCAR-5 ovarian; 99.3% in the assay with OVCAR-4 ovarian; 98.5% in the assay on IGROV1 ovarian. In addition, the growth is 112% in the assay with OVCAR-3 ovarian; 107% in the assay with HS 578T breast; 94.4% in the assay with NCI/ADR-RES ovarian; 82.2% in the assay with T-47D breast; 88.8% in the assay on BT-549 breast; 102% in the assay on MDA-MB-435 melanoma. For the same compound, the growth was 108% in the assay with SW-620 colon; 105% in the assay with MCF7 breast; 103% in the assay with HCT-116 colon; 103% with HCC-2998 colon; 94.6% in the assay on KM12 colon.

In the case of `Cc1nc(N/N=C/c2cn(-c3ccccc3)nc2-c2cc3ccccc3oc2=O)sc1N=Nc1ccccc1`, the growth was 29.9% with SR leukemia; 89.3% in the assay with RPMI-8226 leukemia; 103% in the assay with OVCAR-8 ovarian; 104% in the assay with OVCAR-5 ovarian; 109% in the assay with SK-OV-3 ovarian; 89.1% in the assay with IGROV1 ovarian. The growth was 92.1% with OVCAR-3 ovarian; 90.2% in the assay with HS 578T breast; 88% in the assay with NCI/ADR-RES ovarian; 83.2% in the assay on T-47D breast; 78.3% in the assay with BT-549 breast; 3.67% (active) in the assay with MDA-MB-435 melanoma. The growth is 78.8% with SW-620 colon; 68.3% with MCF7 breast; 87.4% in the assay on HCT-116 colon; 104% with HCC-2998 colon; 63.7% in the assay with KM12 colon.

For `Cc1ccc(C)c2c1sc1nc(N3CCOCC3)c(C#N)c(=O)n12`, the growth in the assay with SR leukemia is 63.5%; in the assay on RPMI-8226 leukemia it was 76.5%; in the assay on OVCAR-8 ovarian it was 110%; with OVCAR-5 ovarian it was 95.8%; with SK-OV-3 ovarian, 99.4%; in the assay on IGROV1 ovarian, 55.9%. Also, the growth in the assay with OVCAR-3 ovarian was 89.9%; with HS 578T breast, 76.4%; in the assay on NCI/ADR-RES ovarian, 92.2%; with T-47D breast, 73.4%; in the assay with BT-549 breast, 90.9%; with MDA-MB-435 melanoma, 118%. The growth in the assay on SW-620 colon was 105%; with MCF7 breast it was 51.5%; with HCT-116 colon, 88.6%; with HCC-2998 colon it was 109%; in the assay with KM12 colon, 63.1%.
